# Reference: PubChem BioAssay (NCATS)
# Several values for one entry are separate records, joined by “and”; a condition that tells them apart may be missing. Equal entries are not always repeated. Records with an inconclusive call do not appear. Entries that show only a call come without a potency. Values without a mark were called inactive. Activity calls are given as the source filed them. The call rests on the fitted dose curve; in most records, active means well fitted curve in the direction sought with a large enough effect; inconclusive means small, poorly fitted or top-dose-only effect, or another doubt; inactive means no such curve, though single readings can be large; an effect the other way counts as inactive or inconclusive.
# How the values were obtained:
# [1] = biological target: Lysine-specific demethylase 5B (Homo sapiens) (UniProt Q9UGL1); assay: Optimization screen for KDM5B Histone Demethylases FDH coupled qHTS against the LOPAC library (AID 1347166); settings: KDM5B demethylation, FDH-coupled NADH fluorescence (FDH is formaldehyde dehydrogenase); series mostly up to 57.5 µM
# Summary of the method: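 KDM5BDeltaAP (200nM final) preincubated 10 min with compound, then 12.5uM H3K4Me3, 25uM a-ketoglutarate, ascorbate, Fe(II), NAD+ and FDH added; 50mM HEPES pH 7.5, 0.01% Tween-20. NADH fluorescence (340/450 nm) change over 30 min, room temperature.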
# [2] = Confirmatory screen NINDS Rhodamine qHTS for Zika virus inhibitors (AID 1347161); settings: purified enzyme assay, Rhodamine110 substrate fluorescence, 15 min; series mostly up to 114 µM; further: nearly all actives have a fitted effect of over 60% in size; further: potency means the concentration at half of the fitted maximal effect;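 on activity change, negative = inhibition: purified Zika NS2B-NS3 protease with linked NS2B cofactor domain and Rhodamine110 peptide substrate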
# Summary of the method: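 Enzyme (25 nM, linked NS2B-NS3) was preincubated 15 min with compound in 10 mM Tris-HCl pH 8.0, 0.01% Tween 20. Rhodamine110 substrate (1.5 microM) was then added and fluorescence read at start and after 15 min.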
# [3] = tested on: Zika virus NS2B-NS3 protease (linked); assay: 384 well plate NINDS AMC confirmatory qHTS for Zika virus inhibitors (AID 1347163); settings: Recombinant NS2B-NS3 protease, Ac-VKTGKR-AMC fluorescence; series mostly up to 100 µM; further: potency means the concentration at half of the fitted maximal effect; nearly all actives have a fitted effect of over 50% in size
# Summary of the method: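 Linked protease 5/30/60 nM final; cpds up to 1 mM final, ~15 min preinc. Substrate Ac-VKTGKR-AMC 30 microM final. RT, dark, 25 min; FI ex 355/em 460; normalized to no-enzyme/no-inhibitor ctrls.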
# [4] = Vero cells viability qHTS for Zika virus inhibitors (AID 1347167); settings: cytotoxicity counter-screen (Zika); series mostly up to 45.9 µM; further: potency means the concentration at half of the fitted maximal effect
# Summary of the method: (§1)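 Counter-screen for cytotoxicity of hits from NS2B-NS3 protease qHTS. Overnight-attached cells (2.5 x 10^5 cells/mL, DMEM/4% FBS) were dosed in titration, incubated 24 to 48 hours, then assayed by CellTiter Glo.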
# [5] = HepG2 cells viability qHTS for Zika virus inhibitors (AID 1347168); settings: Zika counter-screen; series mostly up to 45.9 µM
# Summary of the method: as §1
# [6] = Tertiary RLuc qRT-PCR qHTS assay for Zika virus inhibitors (AID 1347169); settings: infected Vero cells, reporter luminescence, 48-72 h; series mostly up to 45.9 µM; further: nearly all actives have a fitted effect of over 55% in size; further: potency means the concentration at half of the fitted maximal effect; on activity change, negative = inhibition: top concentration of the series differs between compounds
# Summary of the method: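 Orthogonal cell-based infection assay using recombinant ZIKV-RLuc (Cambodian) in Vero cells; compound added prior to virus at MOI 1-2. Incubation lasts 48-72 hrs at 37 degrees C before live-cell Renilla substrate is added and luminescence measured.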
# [7] = tested on: Zika virus NS2B-NS3 protease (unlinked complex); assay: Primary screen GU Rhodamine qHTS for Zika virus inhibitors: Unlinked NS2B-NS3 protease assay (AID 1347159); settings: Recombinant ZIKV NS2B-NS3 protease, Rhodamine110 substrate fluorescence; series mostly up to 107 µM; further: nearly all actives have a fitted effect of over 60% in size; further: potency means the concentration at half of the fitted maximal effect
# Summary of the method: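 Noncovalent NS2B hydrophilic domain–NS3 protease domain complex (25 nM) preincubated 15 min at room temperature with compounds (up to 114 microM) in 10 mM Tris-HCl pH 8.0, 0.01% Tween 20; 1.5 microM Rhodamine110 substrate added, fluorescence change over 15 min fitted to Hill equation.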
# [8] = tested on: Zika virus NS2B-NS3 protease (linked construct); assay: Primary screen NINDS Rhodamine qHTS for Zika virus inhibitors (AID 1347160); settings: purified NS2B-NS3 protease, Rhodamine110 substrate fluorescence; series mostly up to 57.1 µM; further: nearly all actives have a fitted effect of over 55% in size
# Summary of the method: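 Purified linked NS2B-NS3 protease (NS2B hydrophilic domain joined to NS3 protease by flexible linker), 25 nM in 10 mM Tris-HCl pH 8.0, 0.01% Tween 20. Compounds titrated, 15 min preincubation at room temperature; 1.5 microM Rhodamine110 substrate, FITC fluorescence change over 15 min.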
# [9] = tested on: Zika virus NS2B-NS3 protease (linked construct); assay: 384 well plate NINDS Rhodamine confirmatory qHTS for Zika virus inhibitors (AID 1347164); settings: rhodamine-110 peptide substrate fluorescence; series mostly up to 1 mM; further: nearly all actives have a fitted effect of over 65% in size; further: potency means the concentration at half of the fitted maximal effect; on activity change, negative = inhibition: top concentration of the series differs between compounds
# Summary of the method: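 Compounds are incubated about 15 minutes with linked protease (5, 30 or 60 nM final). Rhodamine 110-tagged Ac-LKRR substrate (10 microM final) is added and fluorescence measured after 25 minutes.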
# [10] = OV-KATE Cancer Cell Toxicity qHTS against the NCATS CANVASS Library (AID 1347345); settings: OV-KATE cells viability, CellTiter-Glo luminescence, 72 h; series mostly up to 38.3 µM
# Summary of the method: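 ATP content after 72 h treatment, detected by CellTiter-Glo luminescence (15min room-temperature development), reflects cell viability. Wells contained 1000 cells and received compounds at 11 concentrations.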
# Sequence of Lysine-specific demethylase 5B (Homo sapiens) (Q9UGL1 whole entry, looked up): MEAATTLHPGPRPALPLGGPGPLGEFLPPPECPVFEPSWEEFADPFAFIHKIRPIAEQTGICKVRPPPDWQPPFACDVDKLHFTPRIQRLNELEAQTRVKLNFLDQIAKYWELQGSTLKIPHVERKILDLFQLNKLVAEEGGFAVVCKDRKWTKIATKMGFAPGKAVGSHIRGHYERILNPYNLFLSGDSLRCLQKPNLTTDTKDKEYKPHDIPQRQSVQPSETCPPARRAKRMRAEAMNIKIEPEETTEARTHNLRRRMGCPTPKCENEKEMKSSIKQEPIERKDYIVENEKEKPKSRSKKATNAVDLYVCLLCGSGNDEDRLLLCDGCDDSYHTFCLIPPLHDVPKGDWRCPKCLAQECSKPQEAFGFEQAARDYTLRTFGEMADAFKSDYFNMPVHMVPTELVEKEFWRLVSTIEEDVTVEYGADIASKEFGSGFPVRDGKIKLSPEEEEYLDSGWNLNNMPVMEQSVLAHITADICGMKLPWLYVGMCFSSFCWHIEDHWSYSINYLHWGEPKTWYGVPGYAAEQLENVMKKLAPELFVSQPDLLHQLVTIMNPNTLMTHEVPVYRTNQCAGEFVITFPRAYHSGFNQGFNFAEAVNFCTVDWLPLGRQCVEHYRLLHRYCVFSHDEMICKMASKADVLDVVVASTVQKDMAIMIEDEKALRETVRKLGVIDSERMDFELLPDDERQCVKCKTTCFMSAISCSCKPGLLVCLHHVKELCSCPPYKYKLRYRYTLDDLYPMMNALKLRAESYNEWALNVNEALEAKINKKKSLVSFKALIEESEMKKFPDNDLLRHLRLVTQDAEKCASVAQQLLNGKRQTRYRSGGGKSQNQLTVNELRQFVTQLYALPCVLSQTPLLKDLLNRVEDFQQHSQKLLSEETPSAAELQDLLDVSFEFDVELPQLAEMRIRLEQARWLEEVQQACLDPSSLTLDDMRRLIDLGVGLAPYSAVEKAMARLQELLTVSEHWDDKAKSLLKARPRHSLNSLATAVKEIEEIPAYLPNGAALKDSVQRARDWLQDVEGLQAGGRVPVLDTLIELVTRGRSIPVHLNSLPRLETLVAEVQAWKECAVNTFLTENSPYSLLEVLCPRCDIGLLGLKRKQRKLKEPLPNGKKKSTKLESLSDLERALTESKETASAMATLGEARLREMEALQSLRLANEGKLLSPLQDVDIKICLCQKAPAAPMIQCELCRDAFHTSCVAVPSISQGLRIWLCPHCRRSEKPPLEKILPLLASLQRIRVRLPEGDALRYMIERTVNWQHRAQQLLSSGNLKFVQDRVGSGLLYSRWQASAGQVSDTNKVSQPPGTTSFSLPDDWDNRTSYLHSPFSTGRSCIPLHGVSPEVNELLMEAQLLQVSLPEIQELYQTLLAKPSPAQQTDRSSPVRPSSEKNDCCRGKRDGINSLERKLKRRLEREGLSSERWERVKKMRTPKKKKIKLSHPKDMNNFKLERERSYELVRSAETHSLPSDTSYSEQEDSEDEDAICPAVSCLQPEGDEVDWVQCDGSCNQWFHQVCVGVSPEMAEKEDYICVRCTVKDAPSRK
compound,measurement,setting,value
CC(C)(Oc1ccc(C2CC2(Cl)Cl)cc1)C(=O)O (centres undefined),outcome,[1],inactive
C[C@H]1c2cccc(O)c2C(O)=C2C(=O)[C@]3(O)C(O)=C(C(N)=O)C(=O)[C@@H](N(C)C)[C@@H]3[C@@H](O)[C@@H]21,Potency,[2],62.1 µM (active)
same,Potency,[3],63.1 µM (active)
same,Potency,[4],inactive
same,outcome,[5],inactive
Cn1ccc2cc3c(cc21)CCN3C(=O)Nc1cccnc1,Potency,[2],62.2 µM (active)
same,Potency,[3],31.6 µM (active) and 178 µM (active)
same,outcome,[1],inactive
same,Potency,[4],inactive
same,outcome,[5],inactive
same,Potency,[6],inactive
O=C1Cc2cc(CCN3CCN(c4nsc5ccccc45)CC3)c(Cl)cc2N1,Potency,[7],inactive
same,outcome,[8],inactive
same,Potency,[2],inactive
same,Potency,[9],2.82 µM (active)
same,Potency,[4],inactive
same,outcome,[5],inactive
same,Potency,[6],inactive
O=C(c1ccc(F)cc1)C1CCN(CCn2c(=O)[nH]c3ccccc3c2=O)CC1,Potency,[7],inactive
same,outcome,[8],inactive
same,Potency,[2],inactive
same,outcome,[1],inactive
same,Potency,[4],inactive
same,outcome,[5],inactive
same,Potency,[6],inactive
Cc1cnc(C(=O)NCCc2ccc(S(=O)(=O)NC(=O)NC3CCCCC3)cc2)cn1,Potency,[2],inactive
same,outcome,[1],inactive
same,Potency,[4],inactive
same,outcome,[5],inactive
same,Potency,[6],inactive
CC(C)(C)C(=O)Oc1ccc(S(=O)(=O)Nc2ccccc2C(=O)NCC(=O)O)cc1,Potency,[2],inactive
same,Potency,[4],inactive
same,outcome,[5],inactive
same,Potency,[6],inactive
COc1ccc2[nH]cc(CCNC(C)=O)c2c1,outcome,[8],inactive
same,outcome,[10],inactive
Clc1ccc2c(c1)C(N1CCNCC1)=Nc1ccccc1O2,Potency,[7],inactive
same,outcome,[8],inactive
same,outcome,[1],inactive
CCC1(c2ccccc2)C(=O)NCNC1=O,outcome,[1],inactive
CC[C@@]1(O)C(=O)OCc2c1cc1n(c2=O)Cc2cc3c(CN(C)C)c(O)ccc3nc2-1,Potency,[7],20 µM (active)
O=c1c(O)c(-c2ccc(O)c(O)c2)oc2cc(O)cc(O)c12,Potency,[2],50.1 µM (active)
same,outcome,[1],inactive
same,"activity change, negative = inhibition",[6],52.3% [at 5.25 µM] and 65.1% [at 0.997 µM]
COc1nc(C)nc(Cl)c1NC1=NCCN1,outcome,[1],inactive
Cc1cc(C(C)(C)C)c(O)c(C)c1CC1=NCCN1,Potency,[7],inactive
same,outcome,[8],inactive
same,outcome,[1],inactive
Cc1ccc(-c2cc(C(F)(F)F)nn2-c2ccc(S(N)(=O)=O)cc2)cc1,Potency,[7],inactive
same,outcome,[8],inactive
CS(=O)(=O)CCNCc1ccc(-c2ccc3ncnc(Nc4ccc(OCc5cccc(F)c5)c(Cl)c4)c3c2)o1,outcome,[8],inactive
COc1cc2nc(N3CCN(C(=O)c4ccco4)CC3)nc(N)c2cc1OC,Potency,[2],inactive
same,Potency,[4],inactive
same,outcome,[5],inactive
CN(C)C(=O)C(CCN1CCC(O)(c2ccc(Cl)cc2)CC1)(c1ccccc1)c1ccccc1,outcome,[1],inactive
CCOC(=O)Nc1ccc(NCc2ccc(F)cc2)nc1N,Potency,[2],inactive
same,Potency,[4],inactive
same,outcome,[5],inactive
same,Potency,[6],inactive
Nc1c2c(nc3ccccc13)CCCC2,outcome,[1],inactive
CNCCCC12CCC(c3ccccc31)c1ccccc12,Potency,[7],inactive
same,outcome,[8],inactive
same,outcome,[1],inactive
O=C(Nc1ccc([N+](=O)[O-])cc1Cl)c1cc(Cl)ccc1O,Potency,[3],20 µM (active)
same,Potency,[9],7.94 µM (active)
same,outcome,[1],inactive
same,Potency,[4],0.415 µM (active)
same,Potency,[6],0.294 µM (active)
CCCNCC(O)COc1ccccc1C(=O)CCc1ccccc1 (centres undefined),outcome,[1],inactive
CC1(C)O[C@H]2CC(=O)OC[C@]23[C@H]2CC[C@@]4(C)[C@H](c5ccoc5)OC(=O)[C@H]5O[C@]54[C@]2(C)C(=O)C[C@@H]13,Potency,[7],inactive
same,outcome,[8],inactive [at 33.1 µM]
Cc1ccccc1N1C(=O)c2cc(S(N)(=O)=O)c(Cl)cc2NC1C (centres undefined),Potency,[2],inactive
same,Potency,[4],inactive
same,outcome,[5],inactive
same,Potency,[6],inactive
CC(COc1ccccc1)N(CCCl)Cc1ccccc1 (centres undefined),outcome,[1],inactive
Cc1ccc(C(=O)Nc2ccc(S(=O)(=O)O)c3cc(S(=O)(=O)O)cc(S(=O)(=O)O)c23)cc1NC(=O)c1cccc(NC(=O)Nc2cccc(C(=O)Nc3cc(C(=O)Nc4ccc(S(=O)(=O)O)c5cc(S(=O)(=O)O)cc(S(=O)(=O)O)c45)ccc3C)c2)c1,Potency,[2],2.24 µM (active) and 2.51 µM (active)
same,Potency,[3],7.94 µM (active)
same,Potency,[9],inactive
same,Potency,[6],inactive
CCN1CCCC1CNC(=O)c1cc(S(=O)(=O)CC)c(N)cc1OC (centres undefined),outcome,[1],inactive
CC1COc2c(N3CCN(C)CC3)c(F)cc3c(=O)c(C(=O)O)cn1c23 (centres undefined),Potency,[2],inactive
same,Potency,[4],inactive
same,outcome,[5],inactive
same,Potency,[6],inactive
O=C1c2c(O)ccc(O)c2C(=O)c2c(NCCNCCO)ccc(NCCNCCO)c21,outcome,[1],inactive
Cc1cc(C(C)(C)C)cc(C)c1CC1=NCCN1,outcome,[1],inactive
Nc1nc2c(ncn2COC(CO)CO)c(=O)[nH]1,outcome,[1],inactive
Cn1c(=O)c2c(ncn2C)n(C)c1=O,outcome,[1],inactive
